# ± gives the standard deviation of the averaged measurements. Over roughly 25,000 sequences, “ln(normalized median fluorescence intensity)” has its median near 10; the highest 2% begin near 12. What follows is part of a selection rich in the highest values, with near analogues and random picks from the rest.
# System: PfAP2-G AP2 domain (GST-tagged)
# Assay: gcPBM binding intensity (ln(normalized median fluorescence intensity)); higher = stronger DNA binding
# Outline: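 The highest Masliner-normalised natural-log median intensity across replicate spots of either probe orientation is reported as binding intensity. GST-tagged P. falciparum DNA-binding domains expressed in E. coli were applied for 1 h to an Agilent 4 × 180k array of primer-extended double-stranded 36-bp intergenic genomic probes plus negative controls, and bound protein was detected with Alexa488 anti-GST antibody and scanned at 488 nm.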
row,Sequence,gcPBM binding intensity (ln)
1,TGCAATATATCAAAGTGTACATGCAATAAAAAAAAA [XGTACX_site652],11.1 ± 0.71
2,TACCTAAATAAATGGACACACACATATATATATATA [CACACA_site8407],10.8 ± 0.53
3,TAGTATTAAAATATTTGTACTTATATGTATTATATA [XGTACX_site538],11 ± 0.69
4,ACATATATATAAAGGTGTACACATATATATATATAT [XGTACX_site4779],11.7 ± 0.76
5,ATATATAAAATATATTGTACATTAACATATATATTT [XGTACX_site2055],10.7 ± 0.43
6,TACTACACACATTCATGTACTTGATAAATTAATGAT [XGTACX_site6444],10.9 ± 0.47
7,TATATCTCTTTATTCACACATACGTTTTAAAATAAT [CACACA_site5542],10.2 ± 0.13
8,ATTTCATTTTATAAGTGTACAATAAAAAAAAAAAAA [XGTACX_site8677],11.3 ± 1
9,TATGTATAAAAATAATGTACAAAATATATTATATGT [XGTACX_site2794],10.9 ± 0.4
10,TATATATATTTTTGAAGTACTTATTACACTAGCATT [XGTACX_site8965],11.2 ± 0.61
11,TTTTTTTAATAAAAGTGTACCAAATTATATACACAT [XGTACX_site6811],11.1 ± 0.64
12,TATTGTTCTTATTTAGTGCATATATAATATAATATA [GTGCAC_site9827],10.3 ± 0.33
13,TAATTCTTTATTTTTCGTACGTAAAACAAAAAATAT [XGTACX_site862],11.1 ± 0.79
14,ATATAATTACCATATGGTACACACATATATATATGT [XGTACX_site7393],11.3 ± 0.62
15,ATATATATATATATATGTACACATAAAAAGAAAGAA [XGTACX_site1603],11.7 ± 1.1
16,ATATATATATACATATGTACATATAAAATAATTTTG [XGTACX_site3731],11.1 ± 0.74
17,TTTTTTTTATTAGTGTGTACGCATTTATTTATACAT [XGTACX_site1599],11.7 ± 0.88
18,TATTTATAAAAATATACACACATACAAATATGCATA [CACACA_site4555],9.815 ± 0.007
19,TTATTATAAATGTTTTGTACGTACATCCGAAAATAA [XGTACX_site2175],11.7 ± 1.2
20,TATAAAAATATATTTACACACTATAAATATCGAAAG [CACACA_site6896],9.96 ± 0.18
21,TTATATATTAATAGTAGTACTATATTGAATCACCCC [XGTACX_site2868],11.3 ± 0.85
22,TTACATATTATACGAAGTACGTACAAATACTTATAT [XGTACX_site8598],11.7 ± 0.81
23,TAGTAATATATATTTTGTACATAAAATAATATATAA [XGTACX_site7971],10.9 ± 0.59

row,Sequence,gcPBM binding intensity (ln)
1,ATTCCAAAAAAATCAAGTACTAATTTATTATATTAC [XGTACX_site3920],10.9 ± 0.49
2,TGATGCAAGATATATACACACATATAAATATAAATA [CACACA_site7429],9.8 ± 0.042
3,CTATCATATTTATGCACACAAAAATAATTAATTCGT [CACACA_site2614],10.2 ± 0.23
4,AACATACAGAAACACACACACACACCCACACCCACA [CACACA_site493],10.4 ± 0.31
5,AGGTGCAAAAATAAAACATGCAAAAATAAAAATGAA [TGCATGCA_site502],10.07 ± 0.028
6,TAACACCAAACTAAATGTACACACATACATAAATAT [XGTACX_site2201],11.2 ± 0.79
7,TGTACAACAATTTTTGCACACACCAAAACATAAAAT [CACACA_site1598],11.1 ± 0.2
8,AATAGTAAAAGATATACACACACCAAAAAATATAAT [CACACA_site5293],10.2 ± 0.12
9,TTTTTTATTTTTTGTTATATTTATAATAATTTATGA [XGTACX_negctrl_site260],9.58 ± 0.071
10,AAAAATGAAAGGTGTACACATACAAACATAGAAAGA [CACACA_site5020],11.7 ± 0.94
11,TATTCATATTCCAAGTGTACACATAAATCCCTAATA [XGTACX_site4131],11.5 ± 0.9
12,ATATGTATATATGTATGTACGTACAAATTGTTGTAA [XGTACX_site8832],11.7 ± 0.8
13,AACAATGTTTTCTTGTGTACACATCATTAAAGAAAA [XGTACX_site4726],11.6 ± 0.88
14,AAAAAAAAAATTGAAAGTACACAAATGGGGTATTAT [XGTACX_site3960],11.5 ± 0.87
15,AAAAAAGAAACAAACACACATACATACAAACAAACA [CACACA_site142],10.3 ± 0.28
16,TGTATGTATGTATTATTTGTTATTTTAATTTTTTTG [TGCATGCA_negctrl_site256],10.36 ± 0.085
17,AATAATTCTTAAAGGTGTACAATATGTATATAAGAA [XGTACX_site595],11.7 ± 0.6
18,TGTAGAGCGCAAAGTAGTACTACAAATTATGGAGGG [XGTACX_site3022],11.8 ± 1
19,ATATATTCATTTTTATGTACGTAAATTGTAAATTGG [XGTACX_site8242],11.6 ± 0.92
20,CACACCACCAACAAAAGTACATACATATATATATAT [XGTACX_site5781],11.3 ± 0.82
21,AATATGGTTATATATATATATATATATATATATATT [GTGCAC_negctrl_site566],9.67 ± 0.071
22,ATATATATGTATGTATGTACACACAAAAAATGGAAT [XGTACX_site7879],11.5 ± 0.79
23,GATATATATATTCACACACACATGGAAATATATATA [CACACA_site382],9.88 ± 0.028

row,Sequence,gcPBM binding intensity (ln)
1,ACCTTAAATAATACATGTACAAAAAAATTTATAATA [XGTACX_site1043],11 ± 0.49
2,TATATTTTAAAATTATGTACATATATAGATAAATGT [XGTACX_site1349],11.3 ± 0.52
3,ATAACACAAAAAGGGGGTACAATAAAAAAAAAAAAA [XGTACX_site1652],11.5 ± 0.98
4,TTTTTTAAAAATAACTGTACAGAGGCTGTTAGGATA [XGTACX_site2521],11 ± 0.4
5,TTGTGAAATAAAATTTGTACACACATATATATATAT [XGTACX_site1078],11.2 ± 0.86
6,AATATGACGTAGTGGTGTACACACATGGTACCTTTA [XGTACX_site3147],11.7 ± 0.83
7,ATTAGGCATATTTTCTGTACACAATAATAAAAAAAA [XGTACX_site3957],11.6 ± 0.91
8,AATATTTATATTTAGTGTACAGAAATAAAAAAAAAA [XGTACX_site6066],11.3 ± 0.93
9,CTATAATAGAAGTGTACACACATATTTATGTCTGTA [CACACA_site7462],11.7 ± 0.93
10,ATATATATGTGTAAAAGTACATATATTTTGAAATAT [XGTACX_site4024],11.2 ± 0.79
11,GTTCCATATATTACATGTACATATTTTTACATTTAA [XGTACX_site660],11.2 ± 0.72
12,AGCTCATGCAGGTGTACACAAAAAGAAAAAAAATAA [CACACA_site4828],11.7 ± 0.86
13,TTATAAATAAAAAATACACACATATATTTATTTATA [CACACA_site6242],9.77 ± 0.028
14,TTAGTATATTTTTCCTGTACGTACTCAGATACAAAT [XGTACX_site7397],11.7 ± 0.91
15,TTTTGTTACGGCAAGGAAGTTAAGCATAAATGAATG [GTGCAC_negctrl_site173],10.1 ± 0.16
16,TTTTTTTTAAAACTATGTACGTAAAAATTGTAGTTT [XGTACX_site2302],11.7 ± 0.91
17,TTTGTTTTATGTGGTTGTACACAAATACAATTTAAA [XGTACX_site5156],11.6 ± 1.1
18,TAAAAATGGGTATGTACACACTTTATTTTTAATACA [CACACA_site5404],11.5 ± 0.92
19,ATCAAATAATAGCAAACACACAAAAAATAAAAAAAA [CACACA_site4146],9.96 ± 0.15
20,ATGGAAATATATACATGTACATAAATATATATATAT [XGTACX_site8391],11.2 ± 0.61
21,TTTGAAAAAAATTAATGTACATTTGAAATGACATAT [XGTACX_site3902],10.8 ± 0.52
22,TTATCACATTATTGCACACACATAAAGAAAAAAATA [CACACA_site2841],10.4 ± 0.5
23,CTTTGGTTATAACACACATGCACACGTAAATAAATA [TGCATGCA_site976],10.5 ± 0.25

row,Sequence,gcPBM binding intensity (ln)
1,TTACCTCTTTGAAATATACACACTAAACATATCAAC [CACACA_site2455],10.1 ± 0.13
2,AAAATTATATATTATAGTACATAAAATTTTGATATA [XGTACX_site994],10.9 ± 0.56
3,TATATTTTTATTGAACGTACAAAAAGTCGAAAACAG [XGTACX_site3967],11.4 ± 0.74
4,TGTATAAATAAATGCGTACACACTAATAAAAAAAAA [CACACA_site858],11.6 ± 0.8
5,TCAGAGTGAAGTTATACACACATGGTTTTTTTTTTT [CACACA_site2116],9.875 ± 0.021
6,ATATTTTTGTTCAGGAGTACAGTTCAAGATGAAAAT [XGTACX_site4178],11.6 ± 0.99
7,TATATAAACATCGGTAGTACACACATTCATGTATTT [XGTACX_site6443],11.5 ± 0.71
8,ATATTAGAAATATGAATAGAAAGAATATATAAGTAT [CACACA_negctrl_site682],9.76 ± 0.37
9,AAAAAAAATAATAATACACACAATATGATATGTACA [CACACA_site850],10.4 ± 0.17
10,AAAAAAAAAAAAATACGTACACAAAAAATTGCAAAG [XGTACX_site5663],11.6 ± 0.81
11,GATATAAGGGTATGAAGTACATAAATATTTTATGCT [XGTACX_site1886],11.3 ± 0.88
12,TATAAATAAATGCGTACACACTAATAAAAAAAAAAA [CACACA_site4630],11.6 ± 1.1
13,AAAAAATACCAAAGGGGTACTTACACATAATACTTA [XGTACX_site2111],11.4 ± 1.1
14,ATAAGGAAGGGATGCACACAAAAGGGTACATAAGAA [CACACA_site4006],11.4 ± 0.71
15,TATTTATTTATGTACGCACACAGTTGATATTAATTC [CACACA_site2754],11.6 ± 0.96
16,AAAATAATGTTTATATGTACATATATATATATATAT [XGTACX_site8815],11 ± 0.57
17,ATAATTTCAATATTTAATATCATATATATATATTTT [GTGCAC_negctrl_site713],9.56 ± 0.13
18,GATAATAATAAGTGTACACATATATTTAGAAGAGTA [CACACA_site4245],11.5 ± 0.85
19,TTTGCCCAAAAAGGTACACACCACAATGTACATAAA [CACACA_site4599],11.9 ± 1.1
20,TATTATAATTTTATATGTACACATATATAAATATAT [XGTACX_site4054],11.4 ± 1.1
